# Assay results reported in PubChem BioAssay (EPA / NIEHS).
# Results filed as inconclusive are left out. The source made the active and inactive calls. The calls were made as follows, unless noted: active = hit-call score of the fitted dose curve at least 0.9, where 1 is the maximum; inactive = score below 0.9.
# Columns and labels:
# [1] = target: Glucocorticoid receptor (Homo sapiens) (UniProt P04150); assay: ATG_GR_TRANS: Attagene TRANS-FACTORIAL HepG2 Assay for human Glucocorticoid Receptor (GR) (AID 2282978; active = hit-call score of the fitted dose curve at least 0.9, where 1 is the maximum;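 also: activators score as hits since higher reporter transcript over DMSO is fitted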); conditions: HepG2 Attagene TRANS GR reporter, mRNA transcription
# How it was run: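 Reporter transcript levels, detected by fluorescence after RT-PCR and capillary electrophoresis, served as the endpoint. HepG2 cells bearing transfected GAL4-UAS reporters responsive to NR-GAL4 chimeras were incubated with compound 24 h; DMSO defined baseline.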
# [2] = target: Bile acid receptor (Homo sapiens) (UniProt Q96RI1); assay: ATG_FXR_TRANS: Attagene TRANS-FACTORIAL HepG2 Assay for Farnesoid X Receptor (FXR) (AID 2282979; active = hit-call score of the fitted dose curve at least 0.9, where 1 is the maximum;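 also: hits raise reporter mRNA above DMSO so AC50 marks FXR activation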); conditions: HepG2 Attagene TRANS FXR-GAL4 reporter transcription
# How it was run: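 Reporter transcripts from transfected HepG2 cells were measured 24 h after dosing, using RT-PCR with capillary electrophoresis of 6-FAM-labelled fragments. The read-out reflects activity of exogenous FXR-Gal4 chimera on GAL4-UAS units, with induction relative to DMSO.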
# [3] = ATG_M_32_TRANS: Attagene TRANS-FACTORIAL HepG2 Assay for M32 Transcription Factor (Internal Marker) (AID 2282984; active = hit-call score of the fitted dose curve at least 0.9, where 1 is the maximum;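 also: transcript level of a background control reporter unit measured by RT-PCR and capillary electrophoresis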); conditions: HepG2 Attagene TRANS M32 internal marker reporter
# How it was run: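 HepG2 cells transiently transfected with GAL4-UAS reporter units, dosed for 24 hours. Reporter mRNA quantified by RT-PCR, 6-FAM labelling, HpaI digestion and capillary electrophoresis; internal-marker signal fitted upward relative to DMSO.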
# [4] = target: Nuclear receptor subfamily 4 group A member 2 (Homo sapiens) (UniProt P43354); assay: ATG_NURR1_TRANS: Attagene TRANS-FACTORIAL HepG2 Assay for human Nuclear Receptor Related Protein 1 (NURR1) (AID 2282985; active = hit-call score of the fitted dose curve at least 0.9, where 1 is the maximum); conditions: HepG2 Attagene TRANS reporter, mRNA readout
# How it was run: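 HepG2 cells transiently transfected with NURR1-Gal4 chimera and GAL4-UAS reporter units; after 24 hr compound exposure, reporter mRNA quantified by RT-PCR and capillary electrophoresis; gain of signal fitted against DMSO.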
# [5] = target: Transcriptional activator Myb (Homo sapiens) (UniProt P10242); assay: ATG_Myb_CIS: Attagene CIS-FACTORIAL HepG2 Assay for human Myeloblastosis (Myb) Proto-Oncogene Transcription Factor (AID 2282986); conditions: HepG2 Attagene CIS-FACTORIAL Myb reporter transcription; actives raise or lower the signal
# How it was run: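 Transiently transfected HepG2 cells, treated 24 h. Reporter mRNA quantified by RT-PCR/capillary electrophoresis; bidirectional fit relative to DMSO.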
# [6] = target: Nuclear respiratory factor 1 (Homo sapiens) (UniProt Q16656); assay: ATG_NRF1_CIS: Attagene CIS-FACTORIAL HepG2 Assay for human Nuclear Respiratory Factor 1 (NRF1) Orphan Gene (AID 2282987); conditions: HepG2 NRF1 cis-element reporter, Attagene multiplex; actives raise or lower the signal
# How it was run: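 Cells (HepG2, transient MRTU transfection) are exposed to compound for 24 h, then RNA isolated and reporter mRNA amplified and fluorescently labelled. Fragments are separated by capillary electrophoresis; signal change is fitted bidirectionally relative to DMSO.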
# [7] = ATG_NFI_CIS: Attagene CIS-FACTORIAL HepG2 Assay for human Nuclear Factor I (NFI) (AID 2282989); conditions: HepG2 cis-regulatory reporter, NFI response element transcription; actives raise or lower the signal
# How it was run: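 Read-out: reporter mRNA via RT-PCR plus capillary electrophoresis with fluorescence detection. Transiently transfected HepG2 (endogenous TF activity on cis promoters), 24 h compound exposure; gain or loss of signal fitted against DMSO.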
# [8] = target: Myc proto-oncogene protein (Homo sapiens) (UniProt P01106); assay: ATG_Myc_CIS: Attagene CIS-FACTORIAL HepG2 Assay for human Myelocytomatosis (Myc) Proto-Oncogene Transcription Factor (AID 2282990); conditions: HepG2, Attagene cis-reporter transcription factor activity; actives raise or lower the signal
# How it was run: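 Transiently transfected HepG2 cells bearing cis-promoter reporter units for endogenous transcription factors; 24 h exposure. Reporter mRNA measured by RT-PCR, 6-FAM primer extension, HpaI cut and capillary electrophoresis; bidirectional fit relative to DMSO.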
# [9] = ATG_NRF2_ARE_CIS: Attagene CIS-FACTORIAL HepG2 Assay for human Nuclear Factor Erythroid 2 Related Factor 2 (NFR2) response to Antioxidant Response Elements (ARE) (AID 2282992); conditions: HepG2 Attagene ARE/NRF2 reporter, transcription factor activity; actives raise or lower the signal;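 as to AC50: reporter mRNA level measured by RT-PCR and capillary electrophoresis fluorescence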
# How it was run: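 Cis-factorial assay: transfected HepG2 reporter library, 24 h dosing, mRNA readout via RT-PCR/CE; DMSO-referenced bidirectional analysis.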
# [10] = ATG_Oct_MLP_CIS: Attagene CIS-FACTORIAL HepG2 Assay for human Octamer-Binding Transcription Factor (Oct) (AID 2282993); conditions: HepG2 Attagene cis-factorial Oct reporter, mRNA; actives raise or lower the signal
# How it was run: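 Read-out: reporter mRNA via RT-PCR plus capillary electrophoresis of 6-FAM-labelled fragments. Transiently transfected HepG2, 24 h exposure, endogenous TF activity on cis elements. Gain or loss of signal fitted relative to DMSO.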
# [11] = target: Cellular tumor antigen p53 (Homo sapiens) (UniProt P04637); assay: ATG_p53_CIS: Attagene CIS-FACTORIAL HepG2 Assay for human p53 Transcription Factor (AID 2282994); conditions: HepG2 p53 cis-element reporter, Attagene mRNA; actives raise or lower the signal
# How it was run: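 Using HepG2 hepatoma cells carrying cis-acting multiplexed reporters, mRNA induction is detected after a 24 h exposure. Gain- and loss-of-signal responses are fitted relative to DMSO-treated cells.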
# [12] = BSK_3C_TissueFactor: BioMAP Diversity Plus: 3C Assay for Tissue Factor Biomarker Activity (AID 2282997); conditions: BioMAP 3C HUVEC, tissue factor biomarker readout; actives raise or lower the signal
# How it was run: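 Dosing of human umbilical vein endothelial cells preceded a 24 h incubation. Tissue Factor was then read by ELISA, with increases and decreases both scored relative to DMSO controls.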
# [13] = BSK_3C_uPAR: BioMAP Diversity Plus: 3C Assay for Urokinase-type plasminogen activator receptor (uPAR) Biomarker Activity (AID 2282998); conditions: BioMAP 3C HUVEC, uPAR biomarker ELISA; actives raise or lower the signal
# How it was run: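 HUVEC primary cells; 24 h post-dose; uPAR by ELISA; gain or loss of signal fitted bidirectionally vs DMSO baseline.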
# [14] = BSK_3C_VCAM1: BioMAP Diversity Plus: 3C Assay for Vascular cell adhesion molecule 1 (VCAM1) Biomarker Activity (AID 2282999); conditions: BioMAP 3C HUVEC, VCAM1 ELISA, cytokine-stimulated; actives raise or lower the signal
# How it was run: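 Human umbilical vein endothelial cells (3C system), biomarker read by ELISA 24 h after dosing; bidirectional fit against DMSO baseline. Cytotoxicity tracked by SRB total-protein staining in parallel cultures at biomarker time.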
# [15] = BSK_4H_Eotaxin3: BioMAP Diversity Plus: 4H Assay for Eotaxin 3 Biomarker Activity (AID 2283000); conditions: primary human endothelial cells (HUVEC); actives raise or lower the signal;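 as to outcome: CCL26 protein level quantified by ELISA in parallel with SRB cytotoxicity check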
# How it was run: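 Human umbilical vein endothelial cells (BSK_4H system) dosed with test chemical; Eotaxin-3 (CCL26) measured by ELISA 24 h after dosing. Bidirectional curve fitting relative to DMSO negative control as baseline.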
# [16] = target: Oxysterols receptor LXR-alpha (Homo sapiens) (UniProt Q13133); assay: ATG_LXRa_TRANS: Attagene TRANS-FACTORIAL HepG2 Assay for human Liver X Receptor alpha (LXRa) (AID 2282980; active = hit-call score of the fitted dose curve at least 0.9, where 1 is the maximum); conditions: HepG2 Attagene TRANS reporter, LXRa transactivation
# How it was run: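 Chemical-induced reporter mRNA measured by RT-PCR with fluorescent labelling and capillary electrophoresis after 24 h dosing of transiently transfected HepG2 cells expressing exogenous NR-Gal4 chimeras; increases scored against DMSO baseline.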
# [17] = target: Oxysterols receptor LXR-beta (Homo sapiens) (UniProt P55055); assay: ATG_LXRb_TRANS: Attagene TRANS-FACTORIAL HepG2 Assay for human Liver X Receptor beta (LXRb) (AID 2282981; active = hit-call score of the fitted dose curve at least 0.9, where 1 is the maximum); conditions: HepG2 Attagene TRANS GAL4-LXRb reporter, mRNA
# How it was run: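 HepG2 cells transiently transfected with GAL4-UAS reporter units for chimeric NR-Gal4 proteins, dosed for 24 h. Reporter transcripts measured by RT-PCR and capillary electrophoresis; gain-of-signal fitting relative to DMSO.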
# [18] = ATG_M_06_TRANS: Attagene TRANS-FACTORIAL HepG2 Assay for M06 Transcription Factor (Internal Marker) (AID 2282983; active = hit-call score of the fitted dose curve at least 0.9, where 1 is the maximum); conditions: HepG2 Attagene TRANS M06 internal marker reporter
# How it was run: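 Cells: HepG2, transient multi-reporter transfection. Exposure: 24 h. Detection: RT-PCR, 6-FAM labelling, HpaI digestion (2 h, 37 °C), capillary electrophoresis. Baseline: DMSO.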
# [19] = target: Hepatocyte nuclear factor 4-alpha (Homo sapiens) (UniProt P41235); assay: ATG_HNF4a_TRANS: Attagene TRANS-FACTORIAL HepG2 Assay for human Hepatocyte Nuclear Factor 4 alpha (HNF4a) (AID 2282982; active = hit-call score of the fitted dose curve at least 0.9, where 1 is the maximum); conditions: HepG2 HNF4a transactivation reporter, mRNA readout
# How it was run: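 HepG2 cells transiently transfected with HNF4a-Gal4 chimera and GAL4-UAS reporter units, dosed for 24 h. Reporter mRNA measured by RT-PCR, fluorescent primer extension and capillary electrophoresis; gain-of-signal fitted relative to DMSO.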
# [20] = ATG_NF_kB_CIS: Attagene CIS-FACTORIAL HepG2 Assay for human Nuclear Factor Kappa B (NF-kB) (AID 2282991); conditions: HepG2 Attagene cis-factorial NF-kB reporter mRNA; actives raise or lower the signal
# How it was run: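 Measures mRNA induction of an NF-kB-responsive cis-element reporter in HepG2 cells transfected with multiple reporter units, sampled 24 h post-dosing; quantified by fluorescence after RT-PCR and capillary electrophoresis, fitted for activation or inhibition against DMSO.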
# Chain of Transcriptional activator Myb (Homo sapiens) (P10242 whole entry, looked up): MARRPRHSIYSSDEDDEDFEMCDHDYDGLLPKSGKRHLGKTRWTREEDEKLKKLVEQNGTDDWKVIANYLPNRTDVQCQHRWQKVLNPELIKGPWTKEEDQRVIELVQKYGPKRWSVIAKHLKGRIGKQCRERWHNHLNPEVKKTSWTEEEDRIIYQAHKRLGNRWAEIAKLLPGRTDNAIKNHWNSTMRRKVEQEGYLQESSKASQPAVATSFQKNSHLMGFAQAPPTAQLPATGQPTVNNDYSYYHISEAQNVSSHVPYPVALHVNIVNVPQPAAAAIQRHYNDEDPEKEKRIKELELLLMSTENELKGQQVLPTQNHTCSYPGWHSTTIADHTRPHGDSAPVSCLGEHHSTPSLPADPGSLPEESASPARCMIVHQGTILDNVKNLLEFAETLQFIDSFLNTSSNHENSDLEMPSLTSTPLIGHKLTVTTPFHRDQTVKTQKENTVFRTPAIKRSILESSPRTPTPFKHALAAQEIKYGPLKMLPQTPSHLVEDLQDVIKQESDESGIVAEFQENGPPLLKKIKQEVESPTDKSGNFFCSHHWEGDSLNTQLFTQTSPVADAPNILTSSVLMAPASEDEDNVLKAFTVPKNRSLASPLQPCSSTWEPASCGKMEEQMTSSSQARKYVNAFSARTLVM
# Chain of Cellular tumor antigen p53 (Homo sapiens) (P04637 whole entry, looked up): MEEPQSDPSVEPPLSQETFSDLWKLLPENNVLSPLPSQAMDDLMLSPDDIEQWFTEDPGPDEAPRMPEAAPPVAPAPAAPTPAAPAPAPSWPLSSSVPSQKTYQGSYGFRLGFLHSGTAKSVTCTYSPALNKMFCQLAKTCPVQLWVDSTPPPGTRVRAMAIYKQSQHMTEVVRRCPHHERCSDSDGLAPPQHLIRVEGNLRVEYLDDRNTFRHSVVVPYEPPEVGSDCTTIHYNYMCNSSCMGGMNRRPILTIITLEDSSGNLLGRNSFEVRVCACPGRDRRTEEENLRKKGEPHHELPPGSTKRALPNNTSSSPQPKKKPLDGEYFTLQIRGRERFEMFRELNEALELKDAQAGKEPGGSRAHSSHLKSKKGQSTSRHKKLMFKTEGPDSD
# Chain of Myc proto-oncogene protein (Homo sapiens) (P01106 whole entry, looked up): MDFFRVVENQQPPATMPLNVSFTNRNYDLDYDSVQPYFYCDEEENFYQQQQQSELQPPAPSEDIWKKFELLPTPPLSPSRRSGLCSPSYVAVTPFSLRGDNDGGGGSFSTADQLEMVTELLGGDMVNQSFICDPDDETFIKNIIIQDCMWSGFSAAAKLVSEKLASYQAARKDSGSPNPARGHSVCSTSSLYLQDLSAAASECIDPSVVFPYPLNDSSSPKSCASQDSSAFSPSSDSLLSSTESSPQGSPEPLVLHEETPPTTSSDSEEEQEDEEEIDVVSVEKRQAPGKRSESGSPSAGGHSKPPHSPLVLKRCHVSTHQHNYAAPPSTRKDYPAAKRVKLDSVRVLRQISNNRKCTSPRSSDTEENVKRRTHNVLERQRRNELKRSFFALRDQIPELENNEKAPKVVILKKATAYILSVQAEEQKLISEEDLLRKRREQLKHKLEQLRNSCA
# Chain of Oxysterols receptor LXR-alpha (Homo sapiens) (Q13133 whole entry, looked up, the tested form may be a part): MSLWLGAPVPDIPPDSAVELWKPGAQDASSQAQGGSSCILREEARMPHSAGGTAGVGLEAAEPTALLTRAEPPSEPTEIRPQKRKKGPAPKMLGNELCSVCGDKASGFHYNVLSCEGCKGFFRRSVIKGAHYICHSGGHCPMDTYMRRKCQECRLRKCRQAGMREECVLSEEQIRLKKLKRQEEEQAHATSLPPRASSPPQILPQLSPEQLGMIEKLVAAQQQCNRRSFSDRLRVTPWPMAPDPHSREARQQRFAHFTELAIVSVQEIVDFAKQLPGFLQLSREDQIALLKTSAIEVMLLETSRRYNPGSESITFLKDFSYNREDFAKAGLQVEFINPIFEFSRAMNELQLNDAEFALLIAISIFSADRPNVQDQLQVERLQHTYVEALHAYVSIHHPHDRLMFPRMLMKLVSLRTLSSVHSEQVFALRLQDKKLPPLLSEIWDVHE
# Chain of Oxysterols receptor LXR-beta (Homo sapiens) (P55055 whole entry, looked up, the tested form may be a part): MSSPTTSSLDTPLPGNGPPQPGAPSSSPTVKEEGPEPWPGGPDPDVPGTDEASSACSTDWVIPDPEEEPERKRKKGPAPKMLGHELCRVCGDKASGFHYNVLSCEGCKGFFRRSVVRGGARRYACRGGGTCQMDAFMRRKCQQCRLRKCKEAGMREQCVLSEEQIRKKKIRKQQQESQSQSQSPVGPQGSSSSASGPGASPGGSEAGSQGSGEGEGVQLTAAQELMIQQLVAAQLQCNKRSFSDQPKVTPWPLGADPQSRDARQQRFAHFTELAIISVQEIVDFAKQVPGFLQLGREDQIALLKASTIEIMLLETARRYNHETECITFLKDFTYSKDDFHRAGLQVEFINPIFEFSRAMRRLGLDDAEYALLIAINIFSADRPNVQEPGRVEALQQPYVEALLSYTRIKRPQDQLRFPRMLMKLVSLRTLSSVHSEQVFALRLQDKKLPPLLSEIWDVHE
# Chain of Glucocorticoid receptor (Homo sapiens) (P04150 whole entry, looked up, the tested form may be a part): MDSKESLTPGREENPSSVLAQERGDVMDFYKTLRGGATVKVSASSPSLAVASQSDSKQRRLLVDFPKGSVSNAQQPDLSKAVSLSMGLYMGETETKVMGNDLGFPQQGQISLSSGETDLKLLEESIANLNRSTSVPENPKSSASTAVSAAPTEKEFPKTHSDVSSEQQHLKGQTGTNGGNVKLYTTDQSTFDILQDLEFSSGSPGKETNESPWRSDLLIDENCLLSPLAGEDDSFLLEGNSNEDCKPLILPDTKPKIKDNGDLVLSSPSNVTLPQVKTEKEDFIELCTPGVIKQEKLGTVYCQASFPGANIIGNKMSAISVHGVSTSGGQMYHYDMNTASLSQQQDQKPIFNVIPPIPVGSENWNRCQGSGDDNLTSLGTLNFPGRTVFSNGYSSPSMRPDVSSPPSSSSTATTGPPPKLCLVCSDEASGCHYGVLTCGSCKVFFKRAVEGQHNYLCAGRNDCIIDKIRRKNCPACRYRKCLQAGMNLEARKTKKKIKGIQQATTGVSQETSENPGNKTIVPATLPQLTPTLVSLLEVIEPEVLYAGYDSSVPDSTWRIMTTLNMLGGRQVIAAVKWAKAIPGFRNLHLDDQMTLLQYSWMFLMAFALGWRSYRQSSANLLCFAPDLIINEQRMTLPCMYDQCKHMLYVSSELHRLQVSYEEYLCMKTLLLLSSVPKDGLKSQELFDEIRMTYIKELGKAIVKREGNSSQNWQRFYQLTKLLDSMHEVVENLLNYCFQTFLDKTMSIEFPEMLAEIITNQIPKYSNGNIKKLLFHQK
# Chain of Nuclear receptor subfamily 4 group A member 2 (Homo sapiens) (P43354 whole entry, looked up, the tested form may be a part): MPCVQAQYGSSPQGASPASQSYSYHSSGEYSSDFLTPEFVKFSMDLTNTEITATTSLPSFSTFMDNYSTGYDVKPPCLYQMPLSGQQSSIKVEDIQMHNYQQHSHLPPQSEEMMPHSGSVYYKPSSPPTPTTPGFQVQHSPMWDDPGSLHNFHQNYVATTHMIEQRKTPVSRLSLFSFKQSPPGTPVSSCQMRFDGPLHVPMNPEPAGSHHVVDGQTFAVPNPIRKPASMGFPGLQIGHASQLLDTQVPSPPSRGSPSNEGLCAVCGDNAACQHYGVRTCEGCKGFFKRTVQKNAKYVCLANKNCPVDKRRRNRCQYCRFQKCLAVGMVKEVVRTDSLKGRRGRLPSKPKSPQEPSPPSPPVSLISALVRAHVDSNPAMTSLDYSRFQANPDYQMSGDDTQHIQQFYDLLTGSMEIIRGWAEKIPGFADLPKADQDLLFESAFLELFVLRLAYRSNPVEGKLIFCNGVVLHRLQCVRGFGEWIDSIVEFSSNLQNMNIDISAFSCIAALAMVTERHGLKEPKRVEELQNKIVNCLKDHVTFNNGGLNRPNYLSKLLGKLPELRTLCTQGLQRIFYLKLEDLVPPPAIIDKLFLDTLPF
# Chain of Bile acid receptor (Homo sapiens) (Q96RI1 whole entry, looked up, the tested form may be a part): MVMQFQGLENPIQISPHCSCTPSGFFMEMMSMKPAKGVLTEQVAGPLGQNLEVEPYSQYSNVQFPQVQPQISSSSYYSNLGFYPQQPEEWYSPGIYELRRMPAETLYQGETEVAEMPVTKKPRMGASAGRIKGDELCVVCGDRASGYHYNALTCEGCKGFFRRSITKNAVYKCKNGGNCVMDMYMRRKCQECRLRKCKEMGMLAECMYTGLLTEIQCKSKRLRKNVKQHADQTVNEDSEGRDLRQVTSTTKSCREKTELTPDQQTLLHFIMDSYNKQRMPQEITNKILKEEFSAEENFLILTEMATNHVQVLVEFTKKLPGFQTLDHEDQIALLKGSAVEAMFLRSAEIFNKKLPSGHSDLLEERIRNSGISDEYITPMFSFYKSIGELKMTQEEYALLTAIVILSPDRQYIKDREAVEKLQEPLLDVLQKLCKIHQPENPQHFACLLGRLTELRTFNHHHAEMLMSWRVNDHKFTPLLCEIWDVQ
# Chain of Nuclear respiratory factor 1 (Homo sapiens) (Q16656 whole entry, looked up, the tested form may be a part): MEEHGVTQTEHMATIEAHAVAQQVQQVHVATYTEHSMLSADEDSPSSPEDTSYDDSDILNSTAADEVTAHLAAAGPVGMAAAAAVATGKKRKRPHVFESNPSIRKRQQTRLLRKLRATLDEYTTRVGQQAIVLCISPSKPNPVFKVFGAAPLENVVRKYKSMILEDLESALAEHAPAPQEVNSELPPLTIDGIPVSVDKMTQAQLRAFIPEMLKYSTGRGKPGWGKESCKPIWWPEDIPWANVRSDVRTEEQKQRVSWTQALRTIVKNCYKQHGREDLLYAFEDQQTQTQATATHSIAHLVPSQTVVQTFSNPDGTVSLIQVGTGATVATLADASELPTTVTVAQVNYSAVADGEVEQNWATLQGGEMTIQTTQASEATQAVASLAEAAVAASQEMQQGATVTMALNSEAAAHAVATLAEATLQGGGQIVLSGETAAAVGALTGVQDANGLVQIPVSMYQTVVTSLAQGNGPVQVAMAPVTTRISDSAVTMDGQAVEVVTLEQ
smiles,measurement,setting,value
CC(C)(C)CC(C)(C)c1ccc(OCCOCC[N+](C)(C)Cc2ccccc2)cc1,outcome,[1],inactive
same,outcome,[2],inactive
same,outcome,[3],inactive
same,outcome,[4],inactive
same,outcome,[5],inactive
same,outcome,[6],inactive
same,outcome,[7],inactive
same,outcome,[8],inactive
same,AC50,[9],6.71 µM (active)
same,outcome,[10],inactive
same,AC50,[11],8.35 µM (active)
same,AC50,[12],7.26 µM (active)
same,AC50,[13],5 µM (active)
same,AC50,[14],7.65 µM (active)
same,AC50,[15],7.69 µM (active)
CCCC(=O)c1ccccc1,outcome,[1],inactive
same,outcome,[16],inactive
same,outcome,[17],inactive
same,outcome,[18],inactive
same,outcome,[3],inactive
same,outcome,[6],inactive
same,outcome,[8],inactive
same,outcome,[9],inactive
same,outcome,[10],inactive
same,outcome,[11],inactive
CCc1ncc(C)[nH]1,outcome,[1],inactive
same,outcome,[16],inactive
same,outcome,[17],inactive
same,outcome,[18],inactive
same,outcome,[5],inactive
same,outcome,[6],inactive
same,outcome,[7],inactive
same,outcome,[8],inactive
same,outcome,[9],inactive
same,outcome,[10],inactive
same,outcome,[11],inactive
CS(=O)(=O)c1ccc(Cl)cc1,outcome,[1],inactive
same,outcome,[16],inactive
same,outcome,[17],inactive
same,outcome,[18],inactive
same,outcome,[5],inactive
same,outcome,[6],inactive
same,outcome,[7],inactive
same,outcome,[8],inactive
same,outcome,[9],inactive
same,outcome,[10],inactive
Cc1c(C2(c3cc(Br)c(O)c(Br)c3C)OS(=O)(=O)c3ccccc32)cc(Br)c(O)c1Br,outcome,[1],inactive
same,outcome,[16],inactive
same,outcome,[19],inactive
same,outcome,[4],inactive
same,outcome,[5],inactive
same,outcome,[6],inactive
same,outcome,[7],inactive
same,outcome,[8],inactive
same,outcome,[20],inactive
same,AC50,[9],52.5 µM (active)
same,outcome,[10],inactive
same,outcome,[11],inactive
CCCCCCCCN1CCCC1=O,outcome,[1],inactive
same,outcome,[2],inactive
same,outcome,[18],inactive
same,outcome,[6],inactive
same,outcome,[7],inactive
same,outcome,[8],inactive
same,AC50,[9],66.8 µM (active)
same,outcome,[10],inactive
same,AC50,[11],72.6 µM (active)
C=CCCC(=O)/C=C/C1C(C)=CCCC1(C)C (configuration not stated),outcome,[1],inactive
same,outcome,[16],inactive
same,outcome,[17],inactive
same,outcome,[18],inactive
same,outcome,[4],inactive
same,outcome,[6],inactive
same,outcome,[7],inactive
same,outcome,[8],inactive
same,outcome,[20],inactive
same,AC50,[9],110 µM (active)
same,outcome,[10],inactive
same,outcome,[11],inactive
O=C(O)c1cc(C(=O)O)cc([N+](=O)[O-])c1,outcome,[1],inactive
same,outcome,[16],inactive
same,outcome,[17],inactive
same,outcome,[3],inactive
same,outcome,[5],inactive
same,outcome,[6],inactive
same,outcome,[7],inactive
same,outcome,[8],inactive
same,outcome,[9],inactive
same,outcome,[10],inactive
same,outcome,[11],inactive
Clc1cc(Cl)c(-c2c(Cl)c(Cl)cc(Cl)c2Cl)cc1Cl,outcome,[1],inactive
same,outcome,[2],inactive
same,outcome,[3],inactive
same,outcome,[4],inactive
same,outcome,[5],inactive
same,outcome,[6],inactive
same,outcome,[7],inactive
same,outcome,[8],inactive
same,outcome,[20],inactive
same,AC50,[9],26.7 µM (active)
same,outcome,[10],inactive
same,outcome,[11],inactive
same,AC50,[12],10 µM (active)
same,AC50,[13],17.1 µM (active)
same,AC50,[14],12.9 µM (active)
same,AC50,[15],12.5 µM (active)
CCCCCCC(CO)CCCC (configuration not stated),outcome,[1],inactive
same,outcome,[16],inactive
same,outcome,[19],inactive
same,outcome,[4],inactive
same,outcome,[7],inactive
same,outcome,[8],inactive
same,outcome,[20],inactive
same,outcome,[10],inactive
same,outcome,[11],inactive
same,outcome,[12],inactive
same,outcome,[13],inactive
same,outcome,[14],inactive
same,outcome,[15],inactive
COc1ccccc1N=Nc1c(S(=O)(=O)O)cc2cc(S(=O)(=O)O)cc(NC(C)=O)c2c1O,outcome,[1],inactive
same,outcome,[16],inactive
same,outcome,[18],inactive
same,outcome,[3],inactive
same,outcome,[4],inactive
same,outcome,[5],inactive
same,outcome,[6],inactive
same,outcome,[7],inactive
same,outcome,[8],inactive
same,outcome,[20],inactive
same,outcome,[9],inactive
same,outcome,[10],inactive
same,outcome,[11],inactive
